Source: PubChem (ICCB-Longwood Screening Facility, Harvard Medical School)
In the library only some 1.4% were active in any assay of this set; here they are far more common.
PV pol inh = inhibitors of poliovirus RNA polymerase binding and polymerization. poliovirus polymerase elongation, fluorescence polarization; active compounds read low. % elongation, % (compound at 16.7 µg/mL). 150,000 compounds, 0.66% hits. AID 588519; in the data active means % elongation below about 90%
Mtb MenB inh = inhibitors of Mycobacterium tuberculosis MenB enzyme; P9WNP5; MenB enzyme assay, absorbance read-out; inhibition, % (concentration not given with the values); 100,000 compounds, 0.43% hits; in the data active means inhibition above about 21%, passing the limit was not always enough
AID504770 = E. coli YBA685 growth inhibition, screen for V. cholerae RctB inhibitors; E. coli YBA685 rctB-dependent plasmid, OD600 growth, 3 h; active compounds read low; AID 504770; z-score (test concentration not listed); 130,000 compounds, 0.27% hits; in the data active means z-score below about -2, passing the limit was not always enough
MbtI inh = blocks the Mycobacterium tuberculosis siderophore enzyme MbtI; purified MbtI enzyme, fluorescence intensity read-out; inhibition, % (concentration not given with the values); 100,000 compounds, 0.89% hits; AID 493033; in the data active means inhibition mostly above about 56%, no sharp cut-off; inactive means mostly below about 77%
Target sequence (P9WFX0 whole entry, looked up): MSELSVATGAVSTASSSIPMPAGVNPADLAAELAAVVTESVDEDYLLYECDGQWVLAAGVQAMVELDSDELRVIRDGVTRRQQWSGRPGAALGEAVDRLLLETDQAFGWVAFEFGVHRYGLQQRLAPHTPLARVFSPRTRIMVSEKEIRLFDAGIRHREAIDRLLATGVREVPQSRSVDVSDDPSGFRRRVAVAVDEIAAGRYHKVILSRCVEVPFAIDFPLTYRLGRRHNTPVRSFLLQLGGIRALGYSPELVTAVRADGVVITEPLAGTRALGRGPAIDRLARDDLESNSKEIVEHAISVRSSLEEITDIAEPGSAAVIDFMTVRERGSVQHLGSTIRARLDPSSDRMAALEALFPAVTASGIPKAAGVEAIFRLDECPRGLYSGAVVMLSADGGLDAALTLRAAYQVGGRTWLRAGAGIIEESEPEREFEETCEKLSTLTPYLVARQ
The depositor's hits bear a star; . = not tested or not shown; ! = not active in a repeat.

SMILES	PV pol inh	Mtb MenB inh	AID504770	MbtI inh
COC(=O)C(F)C(=O)OC	88*	11	0.8	-1
O=C(NC1=NCCS1)c1cc2c(s1)CCC2	103	.	-2.4*	2
CCCC(=O)N1N=C(c2ccc(C)cc2)OC1c1ccc(OC)cc1 (stereo unspecified)	100	5	0.1	22
C/C(=N/NC(=O)c1c(N)no[n+]1[O-])c1cccs1	103	-41	-0.2	3
CCN1CCc2c(sc(=NC(=O)c3ccc(F)cc3)n2C(=O)c2ccc(F)cc2)C1	65*	-13	-2.1	93
Cc1nc2ccccc2c2oc(C(=O)NCCN3CCCCCC3)cc12	.	.	-0.3	.
C/C(N)=C(/C#N)C(=O)CSc1n[nH]c(-c2cccs2)n1	102	-7	-0.65	147
O=C(CSC1=NCCc2ccccc21)c1ccc(-c2ccccc2)cc1	83*	-25	-0.4	0
CC(C)N1CCCc2cc(CN)ccc21	31	29	0.3	.
COc1ccc(C(=O)CSC2=NCCc3ccccc32)cc1	77*	6	-0.55	67*
CC1=C(C#N)C(c2cnc(C)[nH]2)C2=C(CCCC2=O)N1 (stereo unspecified)	.	.	-0.4	.
Cc1nnc(SCc2ccc(C(=O)c3ccc(F)cc3)cc2)[nH]c1=O	.	.	0.55	.
N#CC1=C(SCc2ccccc2)SC(c2ccccc2O)NC1=O (stereo unspecified)	102	-1	-3.4*	21
Oc1ccc(Cl)cc1Sc1cc(Cl)ccc1O	107	-36	-7.1*	.
Cc1ccc(-n2c(C)cc(CC#N)c2C)cc1	105	-47	-0.75	8
O=C(C1=Cc2sc3c(c2CS1)CCCC3)N1CCC2(CC1)OCCO2	104	-15	0.55	95*
CCOC(=O)c1c(NC(=O)c2cc(-c3ccc(OC)c(OC)c3)on2)sc(C)c1C	103	.	.	.
CSc1nnc(CCN2CCN(C)CC2)n1C	100	11	-0.3	-6
Cn1nc(-c2ccc(C(C)(C)C)cc2)cc1N	.	.	-0.65	.
S=c1[nH]nc(SCc2ccccc2)s1	98	-12	-0.3	87*
CC(=O)c1ccc(N2CCN(C(=O)Nc3cn(CC(C)C)c(=O)c4ccccc34)CC2)cc1	76*	.	.	.
C/C(=N\NC(N)=S)c1ccc(Cl)cc1	.	-54	1.2	61*
O=C(Nc1ccc(N=Cc2cccs2)cc1)c1ccccc1O	.	.	1.8	.
CCOC(=O)c1[nH]c(CSc2cccc[n+]2[O-])c(C(=O)OCC)c1C	66*	-30	-1.2	37
CC(OC(=O)c1cccn1C)C(=O)Nc1ccccc1C#N (stereo unspecified)	102	3	-1.1	-21
SMILES	PV pol inh	Mtb MenB inh	AID504770	MbtI inh
O=C1NC23CCCCC2C(c2ccccc2O3)C1C(=O)N1CCOCC1 (stereo unspecified)	101	8	1.7	4
CCN(CC)CC(=O)N1CCCC1=O	100	43*	-0.25	0
Cc1ccc2c(CC(=O)NCc3ccccc3)coc2c1C	1.0*	.	.	.
O=C(NCc1ccccc1)N1CCCCC1	100	9	0	-4
O=C(Cc1ccc(Oc2ccccc2)cc1)c1ccccc1	108	-11	-0.1	-10
COc1ccc(OCCn2cc(C#N)c3ccccc32)cc1	101	-15	1.9	.
CCn1c(C(C)Oc2ccc(Cl)cc2)n[nH]c1=S (stereo unspecified)	103	-16	1.7	89*
Cn1cnc2c(=O)oc3ccc(S(=O)(=O)N4CCN(c5ccccc5)CC4)cc3c21	105	.	.	.
CC(=O)Nc1c(C(=O)c2ccc(F)cc2)oc2ccccc12	100	64*	2.5	1
O=C(/C=C/S(=O)(=O)c1ccc(Br)cc1)c1ccc(F)cc1	.	.	-1.9	.
CCCn1c(=O)c2ccccc2n2c(=S)[nH]nc12	101	-30	2.5	75*
CCC(C(=O)N1CCN(c2ccccc2)CC1)n1nc(C)c2sc3ccccc3c2c1=O (stereo unspecified)	90*	.	.	.
CCOc1ccc(N2C(=O)/C(=C/c3cccs3)C(=O)N(c3ccccc3)C2=S)cc1	106	-22	-0.55	73*
N#CC1=C(S)NC(=O)CC1c1ccco1 (stereo unspecified)	79*	-39	-0.35	6
COC(=O)c1c(O)cc(=O)[nH]c1N	99	-24	0.15	-4
O=C(CSc1nncc(=O)[nH]1)Nc1cccc(Cl)c1	101	-51	-0.15	73*
CCCCNS(=O)(=O)c1ccc2[nH]c(=S)[nH]c2c1	88*	-23	-0.15	87
O=C1C=CC(=O)N1Cc1ccccc1	103	-3	-2.5*	-13
